Measurements taken from the supplement of paper PMC6555819.

Key:
Assay in all cases: PBM binding z-score (relative to random genomic background probes); higher = stronger binding; sequences stand for … in GC…GCGATTGACAGCGTAGAATGAAGG
[1] = tested on: RARg:RXRa (NR concentration 270 nM, RXRa partner concentration 90 nM)
Outline: (§1)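 For binding z-scores, the reference was random background probes on custom Agilent 4×180K protein-binding microarrays. These arrays were incubated 1 h with ligand-free nuclear receptor dimers in PBS pH 7.4, 2% milk, 0.02% Triton X-100, 1 mM DTT, 0.2 mg/mL BSA and 0.4 mg/ml salmon testes DNA. Fluorescence was scanned after antibody detection of each partner (one per run) and regression-normalized.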

[2] = tested on: RARg homodimer (NR concentration 270 nM)
Outline: as §1

[3] = tested on: RXRa DBDmut IVT, anti-RXR (DBD mutation: RXRa K156A/R161A, NR concentration 90 nM)
Outline: as §1

[4] = tested on: RXRa homodimer (NR concentration 180 nM)
Outline: as §1

[5] = tested on: THRa:RXRa (NR concentration 90 nM, RXRa partner concentration 90 nM)
Outline: as §1

[6] = tested on: THRa homodimer (NR concentration 90 nM)
Outline: as §1

[7] = tested on: VDR homodimer (NR concentration 270 nM)
Outline: as §1

Row | Sequence | PBM binding z-score [1] | PBM binding z-score [2] | PBM binding z-score [3] | PBM binding z-score [4] | PBM binding z-score [5] | PBM binding z-score [6] | PBM binding z-score [7]
1 | TGTCAACGTTCAAAGGTAACGTAAGTATCCACAC | 1.28 | 1.09 | -0.465 | 1.27 | 1.46 | -0.221 | -0.0342
2 | ATATGTAGGTTACATCCGGGTCATCCAGGCTATG | 3.98 | 2.1 | 0.681 | 2.89 | 3.89 | 2.64 | 2.44
3 | TGAATGAGGTTAAATATCAGGGAACGTGGCGTCG | 2.18 | 1.43 | 1.95 | 2.84 | 2.38 | 0.583 | 1.02
4 | CGAACAAGGTCACCAGGACAGTGAAGAGGTTGGA | 6.81 | 6.95 | 3.8 | 7.03 | 4.15 | 3.1 | 2.83
5 | TAGCCTAGGTCATTCAGGGGCCACTATAGAAAGC | 6.46 | 4.76 | 1.94 | 3.21 | 3.89 | 1.05 | 1.92
6 | AGTCAAAGTTGAGGACGAGGTAACGTAAAGCACG | 1.38 | 1.24 | -0.405 | 0.856 | 3.3 | 1.96 | 0.344
7 | GATACAGGGTCAGCTACAGGCCAGAGTATGGAAA | 5.37 | 4.29 | 1.25 | 4.23 | 2.83 | 0.162 | 0.801
8 | ATCGAAAGGTCCACGAGGTGAGTATACACCGTTT | 1.13 | 1.3 | 0.571 | 0.952 | 1.96 | 0.835 | 0.691
9 | ATCGAAAGGTCGAAGGTGAGCATACCCACCCGAA | 4.35 | 3.86 | 0.654 | 5.22 | 2.36 | 0.23 | 0.602
10 | TCTAGTTGGTCTAAGGTCACACACTCGAAATGCG | 4.63 | 4.37 | 2.21 | 4.71 | 4.63 | 5.66 | 2.99
11 | TCTGCTAGGTCAACGTTGGTCAGCTAATCTGCTA | 3.78 | 4.83 | 1.06 | 2.32 | 3.21 | 0.755 | -0.37
12 | GATACAGGGTCGGCTAGAGGCCAGAGTATGGAAA | 4.14 | 1.5 | -0.0719 | 1.49 | 1.22 | -0.62 | 0.35
13 | TCTTGTAGATCGATAGAGGTTAAGAAAGTGCGCT | 0.525 | 0.389 | 0.591 | 1.1 | 1.48 | -0.46 | 0.0902
14 | CCTACTGGGCCTAAGGTCATTGATTCCAATGCTC | 3.16 | 2.83 | 1.17 | 3.44 | 3.88 | 4.55 | 2.68
15 | TAGCCTAGGGCATTCAGGGGCCAGTATAGAAAGC | 1.99 | 1.1 | -0.766 | 0.0553 | 1.2 | -0.586 | -0.169
16 | CAAACTAGGTCACTAAAGGTCAAAGTCGAATGAC | 7.43 | 7.86 | 2.41 | 7.61 | 5 | 2.19 | 3.72
17 | AGTCAAACTTCAGGACGAGGTAACGTAAAGCACG | 0.505 | 0.586 | -0.343 | 0.511 | 2.44 | 1.77 | -0.0917
18 | CCTACTGGGCCGTTCAGAGGTCATTGATCATATG | 3.7 | 2.47 | 0.516 | 3.46 | 2.86 | 1.42 | 2.97
19 | TTACCAAGGTGAACGGTCGTTGATGCACGCCTTG | 0.796 | 0.84 | -0.078 | 1.24 | 1.93 | 0.872 | -0.356
20 | CCTTACGGGTCACTCCAGGTTATATCATCGGAGT | 4.35 | 4.43 | 1.46 | 4.17 | 5.19 | 0.814 | 1.49

Row | Sequence | PBM binding z-score [1] | PBM binding z-score [2] | PBM binding z-score [3] | PBM binding z-score [4] | PBM binding z-score [5] | PBM binding z-score [6] | PBM binding z-score [7]
21 | TCTAGTTGGTCACGGAGGACACACACGACGGGTA | 1.55 | 2.32 | 0.501 | 0.864 | 1.83 | 1.27 | 0.76
22 | CGTCCAAGGTCAAGGTCAATGAAAGAGACTCGAA | 7 | 7.87 | 3.91 | 6.52 | 4.35 | 3.41 | 3.28
23 | GCTAGTTGGTCAGTAAAATGTCACACACCGGTCG | 0.584 | 0.697 | 0.121 | 0.272 | -0.216 | -0.123 | 0.162
24 | ACTCGGTGGACAAAGGTCAGAGCTACGCCAGTGA | 4.58 | 4.49 | 0.0487 | 4.44 | 2.45 | -0.204 | 0.332
25 | AATACAGGGTAACTAGGCCAGAGTAGGTACGAAT | 0.64 | 0.567 | -0.0804 | 0.664 | 0.631 | -0.0802 | 0.108
26 | GATATAGGGTCAGCTAGAGGCCAGAGTATGGAAA | 6.81 | 5.11 | 1.67 | 4.63 | 3.42 | 0.95 | 0.867
27 | TATAAAGGGTCAAAGGCCAGAGTACGAATGTCGA | 6.39 | 6.63 | 3.06 | 7.08 | 3.11 | -0.348 | 2.46
28 | ATATGTAGGTTAAGCGTCATTCAGGTTGGTTCGC | 0.863 | 0.763 | 0.559 | 1.15 | 0.543 | 0.263 | 0.378
29 | CATACAGGGTCGGCTAGGCCAGAGTAGGGACGGC | 0.866 | 1.16 | -0.309 | 0.983 | 0.966 | -0.41 | 0.745
30 | ATATGTAGGTTAGGGGTCATTCAGGTTGGTTCGC | 5.63 | 4.38 | 2.85 | 7.75 | 3.99 | 2.88 | 6.78
31 | CGAACAAGGTCATCCAGGACAGTGAATACATTGA | 6.28 | 6.49 | 4.2 | 6.46 | 4.53 | 3.3 | 4.92
32 | TAGCCTAGGTCGTTCAGGGGCCAGTATAGAAAGC | 3.43 | 1.27 | 0.406 | 0.583 | 2.04 | -0.169 | 0.675
33 | CAGCATAGGTCAGGGCCAGTATAGGAGGAACGTT | 3.97 | 4.39 | 0.209 | 3.33 | 1.65 | -0.231 | -0.0525
34 | CCTTACGGGTCACTGACAGGTTATAGCGTTTGGA | 5.75 | 4.55 | 1.73 | 5.06 | 2.76 | 0.417 | 1.2
35 | TCTCGGAGGACACCAAAGGTCAGAGCTCGACATC | 4.82 | 5.32 | 0.814 | 4.15 | 3.65 | 1.2 | 1.11
36 | CGAACTAGGTCGTCCAGGACAGTGAATACATTGA | 0.869 | 1.08 | 1.02 | 0.72 | 2.27 | 0.874 | 0.591
37 | CCTACTGGGCCAAAAAGTTCATTGATGCCGATAA | 1.48 | 1.8 | 1.51 | 0.748 | 0.849 | -0.23 | 4.38
38 | TTACCAAGGTCAAGGTCGTTGATCCCTCTGTAGA | 6.48 | 6.91 | 3.27 | 6.84 | 4.38 | 3.6 | 4.9
39 | CCGAGTAGGTTACTAGGGGGCATTCAGTGCGAAT | 2.46 | 2.1 | 1.4 | 1.72 | 3.57 | 0.676 | 3.59
40 | AGAATGAGGTCACCAAAGATCAGGGAAACGCTTG | 6.82 | 7.16 | 4.12 | 7.51 | 4.63 | 3.75 | 3.69

Row | Sequence | PBM binding z-score [1] | PBM binding z-score [2] | PBM binding z-score [3] | PBM binding z-score [4] | PBM binding z-score [5] | PBM binding z-score [6] | PBM binding z-score [7]
41 | AATAAAGGGTCATCGTAGGCCAGAGTACGCACAG | 6.49 | 6.51 | 3.4 | 6.51 | 4.49 | 0.425 | 3.62
42 | TAGCCTAGTTCATTCAGGGGCCAGTATAGAAAGC | 3.6 | 1.34 | 2.96 | 0.328 | 1.68 | -0.0964 | 2.71
43 | ATATGTAGGTTAGCTGGGGTCCTTCAGACTAGGC | 0.698 | 0.529 | 0.183 | 0.692 | 3.45 | 0.268 | 0.249
44 | ATCGAAAGGTCGACGCGGTGAGTATACACCGTTT | 4.07 | 4.09 | 1.12 | 3.83 | 1.97 | -0.506 | 0.391
45 | AGAATGAGATTACCAAAGATCAGGGAAACGCTTG | 0.145 | 0.36 | -0.574 | 0.178 | -0.261 | -0.869 | -0.177
46 | CCTCGGAGGACAACAGGAGGTCATAGCTGCCAGA | 3.93 | 3.78 | 1.1 | 3.09 | 3.58 | 1.5 | 2.44
47 | ATTTGTAGGTTACATCCGGGTCATTCAGGCTATG | 4.18 | 2.41 | 1.3 | 3.47 | 3.85 | 3.39 | 4.18
48 | AATACAGGGTCACGAGGCCAGAGTAGGTACGAAT | 6.44 | 5.99 | 2.95 | 7.67 | 4.06 | 2.21 | 3.31
49 | CCTACTGGGCCAAAAAGGTCATTGATGCCGATAA | 4.72 | 4.42 | 0.661 | 5.23 | 3.12 | 0.474 | 2.01
50 | TGTATGAGGTTAAAGATCAGGGAACGTGGCGTCG | 2.79 | 1.99 | 1.22 | 4.35 | 2.84 | 1.01 | 1.19
51 | AAAACAGGGTCATCGTAGGCCAGAGTACGCACAG | 6 | 5.11 | 3.74 | 7.23 | 4.81 | 1.58 | 4.06
52 | AGTCAAAGTTCATCTAGGTAACATAAGATATGCT | 5.69 | 6.1 | 4.79 | 4.84 | 3.19 | 0.324 | 5.55
53 | ATATGTAGTTTATCGGGTCATTCAGTTTGCGCAT | 2.41 | 1.85 | 2.32 | 2.61 | 3.42 | 3.09 | 4.13
54 | CGAACTAGGTCATTGACAGGACAGTGGATAGTAA | 4.35 | 4.34 | 2.35 | 2.59 | 2.76 | 0.809 | 1.22
55 | CCTCGGAGGACAGAAGGTCAAAGCTGTCCGCTTT | 4.94 | 4.52 | 0.948 | 4.07 | 3.2 | 0.161 | 0.867
56 | GCTGCTAGGTCAACTGATGGTCACCTAAAGCTCG | 5.53 | 5.1 | 1.29 | 3.52 | 3.38 | 1.69 | 0.0494
57 | ATCGAAAGGTCGACCAGGTGAGTATACACCGTTT | 4.38 | 4.1 | 1.3 | 4.37 | 3.34 | 0.391 | 1.22
58 | CGTCCAAGGTCAATGCTAGATCAGTGAAAGCATT | 5.61 | 5.86 | 3.56 | 4.83 | 3.51 | 1.97 | 2.34
59 | TAGCCTAGGTCATGCGGCCCAGTATAGTGTCGGC | 3.79 | 4.07 | 0.176 | 2.87 | 2.89 | 0.868 | 0.276
60 | CCAGACAGGTGAGAAGGTAACTCAGCCTCGATTA | 0.555 | 0.652 | 0.16 | 0.448 | 0.425 | 0.236 | 0.403
